# Measured values published in PubChem BioAssay (NCATS).
# Results filed as inconclusive are left out. A number with no mark means an inactive call. Calls of active or inactive are those of the source. Calls follow the shape of the dose curve; as a rule, active = well fitted cell-killing curve with a large enough effect; inconclusive = small, poorly fitted or top-dose-only effect, or effect the other way; inactive = no such curve, though single readings can be large or run the other way. Starred links: 1 amine or outer side, 2 acyl side, 3 side chain; linkers in the order of their positions; H or OH if unused. Positions of bridges follow the written chain, without caps; N, C: chain ends. Non-standard residues stand in square brackets, D forms with d. Residues, ends and D or L forms follow the SMILES beside them. Chains are numbered I, II in the order given. *: point of attachment. Actinocin(9to1) = Cc1c2oc3c(C)ccc(C(=O)[*:1])c3nc-2c(C(=O)[*:2])c(N)c1=O; NMeV = CN[CH](C(=O)O)C(C)C; Cbz = O=C(OCc1ccccc1)*; Sar = CNCC(=O)O
# Experiment: qHTS of pediatric cancer cell lines to identify multiple opportunities for drug repurposing: Confirmatory screen for NB1643 cells (AID 1347109); also: nearly all actives have a fitted effect of over 45% in size
# Conditions: NB1643 neuroblastoma cell viability; series mostly up to 45.9 µM; activity change, negative = cytotoxic: at the top concentration
# Text: Drug repurposing or repositioning has been offered as a strategy for drug development in oncology programs. This approach has special potential for childhood cancers and other rare or orphan diseases, where the expected return on new drug development has been a disincentive to pharmaceuticals.
# In this project we exploit the poly-pharmacology of drugs to discover new indications via phenotypic screening of a panel of 19 well-characterized cell lines derived from solid tumors seen in children and adolescents. The goal is to identify approved drugs with previously unrecognized anticancer properties that has the potential to reveal new mechanisms and biological processes involved in carcinogenesis or drug resistance. We employed a titration-based paradigm (quantitative high-throughput screening or qHTS), where all compounds were tested at multiple concentrations for their effect on cell viability. Concentration-response curves (CRCs) were derived directly from the primary screen, and both potency and efficacy values were used to identify compounds with robust bioactivity profiles. We screened the NIH Chemical Genomics Center (NCGC) Pharmaceutical Collection (NPC) and Mechanism Interrogation Plate (MIPE) small molecule collections of approved and investigational compounds against these cell lines; and measured metabolically active cells after 48 hours of compound treatment as a proxy for cell viability.
# Assay Submitter: Nathalia J. Martinez, National Center for Advancing Translational Sciences, National Institutes of Health, Rockville, MD, USA; email: natalia.martinez@nih.gov
# [1] Shen, M et al. Quantitative high-throughput phenotypic screening of pediatric cancer cell lines identifies multiple opportunities for drug repurposing. Oncotarget 2017 Dec 19;9(4):4758-4772. PMID 29435139.
# The cells were obtained from University of North Carolina (UNC), Pediatric Preclinical Testing Program (PPT), and Coriell Institute (CI).
# qHTS cell viability assay:
# Cells were assayed in growth media at a density of 500-1,000 cells/well. Five microliters of cells were dispensed into 1,536-well, white, solid-bottom, TC-treated plates (Greiner Bio One) using a multidrop dispenser and incubated at 37 degrees C, 5% CO2, under a humidified atmosphere for 5 hours. Twenty-three nanoliters of compounds and controls (neutral control DMSO or positive control bortezomib at final concentration of 2.3 µM) were subsequently transferred by Kalypsys pintool. For primary screens, the MIPE collection was tested at 11-point dilutions (final concentrations range from 0.78 nM to 46 µM) and the NPC collection at 8-point dilutions (final concentrations range from 0.59 nM to 46 µM). Compounds tested in follow-up screens were assayed at 11-point dilutions. Cells were incubated for 48 hours, followed by addition of 3 µL of CellTiter-Glo (Promega). After a 15 min incubation at room temperature, samples were analyzed for luminescence intensity using a ViewLux High-throughput CCD imager equipped with clear filters.
# Potency is read from the fitted curve at half-maximal effect.
SMILES,Potency,"activity change, negative = cytotoxic"
CC(C=CC(=O)NO)=C[C@@H](C)C(=O)c1ccc(N(C)C)cc1,0.585 µM (active),–
CC1(C)O[C@@H]2C[C@H]3[C@@H]4CCC5=CC(=O)C=C[C@]5(C)[C@@H]4[C@@H](O)C[C@]3(C)[C@]2(C(=O)CO)O1,–,7.83%
CC(C)(N)c1ccc(-c2nc3ccccc3nc2-c2ccccc2)cc1,26.1 µM (active),–
COc1cccc2c1C(=O)c1c(O)c3c(c(O)c1C2=O)C[C@@](O)(C(C)=O)C[C@H]3O[C@H]1C[C@H](N)[C@H](O)[C@H](C)O1,0.165 µM (active),–
C=CC(=O)N1CCc2ccc(-n3c(=O)ccc4cnc5ccc(-c6cnn(C)c6)cc5c43)cc21,2.93 µM (active),–
FC(F)c1nc2ccccc2n1-c1nc(N2CCOCC2)nc(N2CCOCC2)n1,1.47 µM (active),–
Cn1c(Nc2ccc(C(F)(F)F)cc2)nc2cc(Oc3ccnc(-c4ncc(C(F)(F)F)[nH]4)c3)ccc21,20.8 µM (active),–
COc1cc(C[C@@H](CO)[C@H](CO)Cc2ccc(O)c(OC)c2)ccc1O,–,1.02%
COc1ccc(Nc2cc(-c3cnc(N)nc3)nc(N3CCOCC3)n2)cn1,8.27 µM (active),–
C=CC(=O)Nc1cccc(Nc2nc(NC3CCC(N(C)C)CC3)nc3c2ncn3C(C)C)c1 (stereo not given),0.414 µM (active),–
O=C(Nc1cc2cc[nH]c2cn1)c1ccccc1,10.4 µM (active),–
Nc1ncn([C@@H]2O[C@H](CO)[C@@H](O)[C@@H]2O)c(=O)n1,16.5 µM (active),–
CC(C=CC1=C(C)CCCC1(C)C)=CC=CC(C)=CC(=O)Nc1ccc(O)cc1,42.7 µM (active),–
CCN(CC)Cc1ccc2cc(COC(=O)Nc3ccc(C(=O)NO)cc3)ccc2c1,–,0.771%
COc1cccc2c1C(=O)c1c(O)c3c(c(O)c1C2=O)C[C@@](O)(C(=O)CO)C[C@H]3O[C@H]1C[C@H](N)[C@H](O)[C@H](C)O1,0.522 µM (active),–
CN[C@H]1[C@@H](O)[C@@H]2O[C@@H]3O[C@H](C)CC(=O)[C@]3(O)O[C@@H]2[C@@H](NC)[C@H]1O,–,-4.44%
O=C1NC(=O)C(=Cc2ccc3nccc(-c4ccncc4)c3c2)S1,6.57 µM (active),–
COc1cc(OC)c(C=CS(=O)(=O)Cc2ccc(OC)c(NCC(=O)O)c2)c(OC)c1,0.414 µM (active),–
COc1cc(C=CC(=O)CC(=O)C=Cc2ccc(O)c(OC)c2)ccc1O,30.2 µM (active),–
O=C1c2c(O)cccc2[C@@H]([C@@H]2O[C@H](CO)[C@@H](O)[C@H](O)[C@H]2O)c2cc(CO)cc(O)c21,–,-2.63%

SMILES,Potency,"activity change, negative = cytotoxic"
CN(CC(=O)N(Cc1ccc(C2CCCCC2)cc1)c1ccc(C(=O)O)c(O)c1)S(=O)(=O)c1c(F)c(F)c(F)c(F)c1F,26.1 µM (active),–
COc1cc(O)c2c(c1)C1OC1C[C@H](O)[C@H](O)C(=O)C=CC[C@H](C)OC2=O (stereo not given in full),4.65 µM (active),–
Cc1[nH]c(C=C2C(=O)Nc3ccccc32)c(C)c1CCC(=O)O,–,-6.72%
"Cc1c2oc3c(C)ccc(C(=O)NC4C(=O)NC(C(C)C)C(=O)N5CCCC5C(=O)N(C)CC(=O)N(C)C(C(C)C)C(=O)OC4C)c3nc-2c(C(=O)NC2C(=O)NC(C(C)C)C(=O)N3CCCC3C(=O)N(C)CC(=O)N(C)C(C(C)C)C(=O)OC2C)c(N)c1=O (stereo not given) (I: TVP[Sar][NMeV] / II: TVP[Sar][NMeV]; ester I:1-I:C, II:1-II:C; linker I:N-II:N via Actinocin(9to1); configuration not given here)",–,-49.2%
CNC(=O)c1ccc(Nc2cc(Nc3ccccc3S(=O)(=O)C(C)C)c3cc[nH]c3n2)nc1,1.47 µM (active),–
CC(=O)SCC(Cc1ccccc1)C(=O)NCC(=O)OCc1ccccc1 (stereo not given),–,-27%
C=C1C(=CC=C2CCC[C@]3(C)[C@@H]([C@H](C)CCCC(C)(C)O)CC[C@@H]23)C[C@@H](O)C[C@@H]1O,–,-18.4%
CCc1cc(C(C)=NOCc2ccc(C3CCCCC3)c(C(F)(F)F)c2)ccc1CN1CC(C(=O)O)C1,29.3 µM (active),–
COC1=C2C[C@@H](C)C[C@H](OC)[C@@H](O)[C@@H](C)C=C(C)[C@H](OC(N)=O)[C@@H](OC)C=CC=C(C)C(=O)NC(=CC1=O)C2=O,1.31 µM (active),–
O=S(=O)(O)CCSSCCS(=O)(=O)O,–,14.2%
CS(=O)(=O)N1CCc2c(-c3cnc(N)nc3)nc(N3CCOCC3)nc21,1.65 µM (active),–
CCN(CC)CCNC(=O)c1c(C)[nH]c(C=C2C(=O)Nc3ccc(F)cc32)c1C,10.7 µM (active),–
CCCCC(=O)O[C@]1(C(=O)CO)[C@@H](C)C[C@H]2[C@@H]3CCC4=CC(=O)C=C[C@]4(C)[C@@]3(F)[C@@H](O)C[C@@]21C,–,-3.75%
C=CC(=O)Nc1ccc2ncnc(Nc3ccc(OCc4cccc(F)c4)c(Cl)c3)c2c1,14.7 µM (active),–
CC(C)C[C@@H](C=O)NC(=O)[C@H](CC(C)C)NC(=O)[C@H](CC(C)C)NC(=O)OCc1ccccc1 (Cbz-Leu-Leu-Leu-aldehyde),1.17 µM (active),–
CC(C)C[C@H](NC(=O)[C@@H](NC(=O)c1cccc(-c2ccccc2)n1)[C@@H](C)O)B(O)O,0.0827 µM (active),–
Cc1cnc(Nc2ccc(N3CCN(C)CC3)cc2)nc1Nc1cccc(S(=O)(=O)NC(C)(C)C)c1,4.65 µM (active),–
C[C@@]12C(=O)OC(=O)[C@@]1(C)C1CCC2O1,3.29 µM (active),–
CC(C)(O)Cn1c(NC(=O)c2ccc(-c3cn[nH]c3)s2)nc2cc(CN3CCOCC3)ccc21,0.329 µM (active),–
CC(=O)ON=C1C(c2c(O)[nH]c3cc(Br)ccc23)=Nc2ccccc21,16.5 µM (active),–
